Assay results published in PubChem BioAssay (NCATS).
Results filed as inconclusive are left out. Activity calls are given as the source filed them. The call rests on the fitted dose curve; in most records, active means well fitted inhibition curve with a large enough effect; inconclusive means small, poorly fitted or top-dose-only effect; inactive means flat fitted curve, though single readings scatter.

Experiments:
Test in all cases: qHTS profiling for inhibitors of Plasmodium falciparum proliferation (AID 504749); further: nearly all actives have a fitted effect of over 60% in size
3D7 = conditions: P. falciparum in erythrocytes, SYBR Green DNA, 72 h; series mostly up to 28.7 µM
How it was run: (§1)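 SYBR Green fluorescence of parasite DNA, read after lysis and overnight dark incubation, measured growth over 72 h in erythrocyte culture at 0.3% parasitemia and 2.5% hematocrit. Data normalised to DMSO and 0.29 uM artemisinin, with plate-drift correction.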

AA1029 = conditions: P. falciparum in erythrocytes, SYBR Green DNA, 72 h; series mostly up to 28.7 µM
How it was run: as §1

ATS189 = conditions: P. falciparum in erythrocytes, SYBR Green DNA, 72 h; series mostly up to 28.7 µM
How it was run: as §1

ATS95 = conditions: P. falciparum in erythrocytes, SYBR Green DNA, 72 h; series mostly up to 28.7 µM
How it was run: as §1

CP238 = conditions: P. falciparum in erythrocytes, SYBR Green DNA, 72 h; series mostly up to 28.7 µM
How it was run: as §1

CP247 = conditions: P. falciparum in erythrocytes, SYBR Green DNA, 72 h; series mostly up to 28.7 µM
How it was run: as §1

CP262 = conditions: P. falciparum in erythrocytes, SYBR Green DNA, 72 h; series mostly up to 28.7 µM
How it was run: as §1

DFO2036 = conditions: P. falciparum in erythrocytes, SYBR Green DNA, 72 h; series mostly up to 28.7 µM
How it was run: as §1

Dd2 = conditions: P. falciparum in erythrocytes, SYBR Green DNA, 72 h; series mostly up to 28.7 µM
How it was run: as §1

ECU = conditions: P. falciparum in erythrocytes, SYBR Green DNA, 72 h; series mostly up to 28.7 µM
How it was run: as §1

JCK = conditions: P. falciparum in erythrocytes, SYBR Green DNA, 72 h; series mostly up to 28.7 µM
How it was run: as §1

P94_40 = conditions: P. falciparum in erythrocytes, SYBR Green DNA, 72 h; series mostly up to 28.7 µM
How it was run: as §1

PC49 = conditions: P. falciparum in erythrocytes, SYBR Green DNA, 72 h; series mostly up to 28.7 µM
How it was run: as §1

TAB109 = conditions: P. falciparum in erythrocytes, SYBR Green DNA, 72 h; series mostly up to 12.8 µM
How it was run: as §1

CP192 = conditions: P. falciparum in erythrocytes, SYBR Green DNA, 72 h; series mostly up to 28.7 µM
How it was run: as §1

CP211 = conditions: P. falciparum in erythrocytes, SYBR Green DNA, 72 h; series mostly up to 28.7 µM
How it was run: as §1

CP269 = conditions: P. falciparum in erythrocytes, SYBR Green DNA, 72 h; series mostly up to 28.7 µM
How it was run: as §1

CP305 = conditions: P. falciparum in erythrocytes, SYBR Green DNA, 72 h; series mostly up to 28.7 µM
How it was run: as §1

CP329 = conditions: P. falciparum in erythrocytes, SYBR Green DNA, 72 h; series mostly up to 28.7 µM
How it was run: as §1

DIV30 = conditions: P. falciparum in erythrocytes, SYBR Green DNA, 72 h; series mostly up to 28.7 µM
How it was run: as §1

Measured: Potency

C[C@]12CC[C@H](O)CC1=CCC1C2CC[C@]2(C)C(=O)CC[C@@H]12 (some centres not stated)
not listed: CP192 | CP211 | CP269 | CP305 | CP329 | DIV30
inactive: all other assays above

ClC1=C(Cl)C2(Cl)C3C4CC(C5OC45)C3C1(Cl)C2(Cl)Cl (configuration not stated)
not listed: ATS95 | CP262 | P94_40
inactive: all other assays above

C[N+]1([O-])[C@@H]2CC(OC(=O)[C@@H](CO)c3ccccc3)C[C@@H]1[C@H]1O[C@H]12 (some centres not stated)
inactive: all assays above

CC[C@@H]1[C@@H]2C[C@H]3[C@H]4N(C)c5ccccc5[C@@]45C[C@@H]([C@@H]2[C@@H]5O)N3[C@H]1O
not listed: P94_40 | PC49
inactive: all other assays above

C[C@H](N)[C@@H](O)c1ccccc1
inactive: all assays above

CC[C@@]1(c2ccc(N)cc2)CCC(=O)NC1=O
inactive: all assays above

CC1=C2[C@@H]3OC(=O)[C@@H](C)[C@@H]3CC[C@]2(C)C=CC1=O
not listed: AA1029 | ATS189 | CP238 | CP247 | DFO2036 | TAB109
inactive: all other assays above

CCNC[C@H](O)c1cccc(O)c1
inactive: all assays above

C#CCN(C)[C@@H](C)Cc1ccccc1
not listed: TAB109
inactive: all other assays above

C[N+]1(C)[C@@H]2CC[C@H]1CC(OC(=O)[C@@H](CO)c1ccccc1)C2 (some centres not stated)
inactive: all assays above
